Bioassay records as filed in PubChem.
Most compounds without a hit are left out; they make up all but 0.77% or so of the library.
HSV augment: HSV replication enhancement | 220,000 compounds, 0.005% hits | maximum fold increase | HSV replication augmentation in cells, fold increase | AID 1956; in the data active means maximum fold increase above about 1.5; tested in PC3 cells
zVAD death inh: blocks zVAD induced death of L929 cells | L929 zVAD necroptosis rescue, ATP luminescence, 24 h; with zVAD 60 µM | viability rescue, % at 10 µM | 220,000 compounds, 0.38% hits;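 active means activation, scaled between plate controls, above about 75%, limit read from the data; inactive means activation under that limit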;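 further: 0% = zVAD with DMSO and 100% = DMSO alone without zVAD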
m-calpain inh: calpain II (pig) inhibition | purified calpain II, fluorogenic peptide substrate, 30 min | inhibition, % at 16 µM | 220,000 compounds, 0.37% hits | AID 1236;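 active means inhibition above about 50%, limit read from the data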
TNF death inh: blocks TNF-alpha induced death of Jurkat FADD-/- cells; 220,000 compounds, 0.068% hits; activation (protection from cell death), % at 10 µM; Jurkat FADD-/- TNF necroptosis rescue, ATP luminescence, 24 h; 0 = TNF only, 100 = no-TNF cells; AID 463075;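 active means activation, meaning protection from cell death, of at least 50% relative to plate controls; inactive means activation below 50%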;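 further: necroptosis triggered by 40 ng/mL TNF-alpha added together with compound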
zVAD necrop conf: confirmed blocker of zVAD induced death in L929 cells | 760 compounds, 16% hits | shares compounds with zVAD death inh | activation (protection from necroptosis), % at 10 µM | L929 zVAD-induced necroptosis rescue, ATP luminescence, 24 h | AID 463117;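 active means mean protection from necroptosis of at least 50% over duplicate tests; inactive means mean protection below 50%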;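 further: 0% = cells with zVAD alone and 100% = vehicle cells without zVAD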
Starred values were filed as active, the others as inactive; i = inactive; . = no result shown; ! = not confirmed by another sample.

SMILES | HSV augment | zVAD death inh | m-calpain inh | TNF death inh | zVAD necrop conf
COc1cc(OC)cc(C(=O)Oc2ccc(/C=N/Nc3nc4ccccc4s3)cc2OC)c1 | i | 76.8* | -33.3 | 2.6 | 4.9
O=C1C=CC(O)(c2cc(=O)c3c(O)cc(O)cc3o2)C=C1 | i | 124.9* | -1.7 | -15.4 | 166.2*
O=C(CSc1nnc(-c2ccccc2Br)o1)N1CCN(C(=O)c2ccco2)CC1 | i | 86.3* | 11.6 | -1.0 | 38.5
CN1CCN(c2ccccc2NC(=O)c2cc3ccccc3o2)CC1 | i | 77.6* | -6.6 | 2.6 | 31.1
COc1cc(CO)ccc1OCC(=O)Nc1ccc(Br)cc1 | i | 76.0* | -4.5 | 1.3 | 0.4
COc1cc2oc(-c3ccc(O)cc3)cc(=O)c2c(O)c1OC | i | 78.4* | -5.3 | -11.1 | 42.4
COc1cc(/C=C(\C#N)C(=O)NC2CCCCC2)ccc1OCc1ccc(C(=O)O)cc1 | i | 2.0 | -30.7 | 0.5 | .
COC(=O)c1ccc(NC(=O)Nc2ccc(OC)c(OC)c2)cc1 | i | 82.5* | -4.6 | 1.2 | 0.8
CC(=O)NC(Cc1ccc(O)cc1)C(=O)NN (stereo unspecified) | i | 1.6 | -21.1 | 0.7 | .
Cc1noc2ncnc(Sc3ccc(Br)cc3)c12 | i | -1.0 | 13.2 | -4.8 | .
Cc1nc2nc(SCC(=O)c3ccc([N+](=O)[O-])cc3)[nH]c2cc1Br | i | 89.5* | -19.1 | -0.2 | 0.9
O=C(/C=C/c1cccs1)Nc1nccs1 | i | 79.3* | -11.2 | 11.4 | 1.0
O=C(Cn1nnc(-c2ccc(Cl)cc2)n1)NCc1ccco1 | i | 2.1 | -38.1 | 1.6 | .
O=C(Nc1ccccc1)Nc1ccccn1 | i | 76.6*! | -33.1 | 1.4 | 2.5
Cc1cc(C)c(S(=O)(=O)Nc2ccc(O)cc2)c(C)c1 | i | 0.0 | 13.9 | -2.8 | .
Brc1ccc(COn2ccnc2)cc1 | i | 91.4* | 17.2 | 61.3* | 74.9*
COc1ccc(-c2cn(-c3ccc(C)cc3C)c(=O)[nH]2)cc1OC | i | -1.6 | 38.9 | -1.1 | .
COc1ccc(-n2cnc3cc(NCc4ccccn4)ccc32)cc1 | i | 77.6* | 4.2 | 0.3 | 66.0*
CC(C)(C)c1nc(NC(=O)Nc2ccccc2)sc1Br | i | 83.5* | 21.2 | -0.5 | 3.1
COCCNS(=O)(=O)c1ccc(-c2ccc(C)cc2)cc1 | i | 0.5 | 3.4 | -5.3 | .
O=C(NNC(=O)[C@H]1CC=CC[C@H]1C(=O)O)c1ccc(Cl)cc1Cl | i | 1.8 | -18.9 | 0.2 | .
O=c1oc2ccccc2n1CSC1=NCCS1 | i | 100.9* | 6.0 | 61.0* | 1.3
Cc1ccc(NC(=O)Nc2ccc(Cl)cn2)cc1 | i | 83.5* | 4.3 | 3.4 | 0.8
COC(=O)c1ccc(/C=N/Nc2nc3ccccc3[nH]2)cc1 | i | 81.9* | 7.8 | 15.7 | 8.0
COC(=O)c1cc(S(=O)(=O)C(C)C)c(S(C)=O)s1 (stereo unspecified) | i | 76.8* | -11.6 | 1.9 | 11.0
SMILES | HSV augment | zVAD death inh | m-calpain inh | TNF death inh | zVAD necrop conf
COc1ccc(N2C3=C(CC4=C2CC(C)(C)CC4=O)C(=O)CC(C)(C)C3)cc1 | i | 95.0* | i | 2.3 | 40.3
Cc1ccc(S(=O)(=O)N(C)C)cc1NC(=O)CSc1nnnn1-c1ccc(O)cc1 | i | 74.9 | -5.8 | 8.6 | .
O=[N+]([O-])/C(=C\Nc1ccccc1Cl)S(=O)(=O)c1ccccc1 | i | 0.1 | -5.9 | -2.8 | .
O=C(Nc1cnccn1)Nc1ccccc1Cl | i | 79.3* | -18.2 | -2.4 | 1.5
CCOC(=O)c1sc(NC(=O)C(C)Sc2nnc(N)s2)nc1C (stereo unspecified) | i | 77.8* | -24.8 | 1.1 | 1.9
CCCCNC(=O)/C(C#N)=C/c1ccc(F)cc1F | i | 0.8 | -20.2 | -3.8 | .
C(=N\Nc1ncnc2nc[nH]c12)/c1cccs1 | i | 77.4* | 3.3 | -2.7 | 39.7
CCc1ccc(NC(=O)Nc2ccc3c(c2)N(C)C(=O)CS3)cc1 | i | 99.1* | -43.9 | -2.1 | 47.1
CCc1cc(C(=O)N2CCCC(CCC(=O)NCc3cccc(OC)c3)C2)no1 (stereo unspecified) | i | -1.5 | 3.4 | -0.8 | .
CN1C(=O)/C(=C\C(=O)c2cccs2)c2ccccc21 | i | 86.5* | -14.3 | -9.0 | 1.7
Cc1ccc(NC(=O)CN2C(=O)S/C(=C/c3ccc(O)c([N+](=O)[O-])c3)C2=O)cc1C | i | 85.7* | -36.5 | 2.1 | 2.3
N#C/C(=C\C=C\c1ccccc1[N+](=O)[O-])C(=O)NC1CCCCC1 | i | 75.4* | -22.4 | -1.7 | 0.1
CCCCNCC#CCOc1cc(C)ccc1C(C)C | i | -0.9 | -7.7 | 3.2 | .
CN(/N=C/C=C/c1ccccc1)C1=NS(=O)(=O)c2ccccc21 | i | 0.4 | -101.2 | 0.6 | .
COc1c(F)c(F)c(C(=O)O)c(Nc2ccc(C)cc2C)c1F | i | 2.1 | 19.3 | -0.5 | .
CCOCCn1c(CN2CCN(C)CC2)nc2c1c(=O)n(C)c(=O)n2C | i | 0.3 | -8.7 | 3.8 | .
COC(CNC(=O)c1ccc2c(c1)ncn2-c1ccc(F)c(F)c1)OC | i | 77.0* | -21.6 | 1.0 | 34.7
CCOC(=O)/C=C/C(=O)Nc1nccs1 | i | 60.3 | 8.5 | 10.0 | .
CCCCN=C1CC(C)(C)CC(=O)/C1=C(/O)CCC | i | 1.3 | 5.1 | -1.2 | .
COc1ccc(-n2cnc3ccccc32)cc1 | i | 80.3* | -17.7 | 0.3 | 38.3
C=CCOc1ccccc1CNCCc1ccc(S(N)(=O)=O)cc1 | i | -1.1 | -3.5 | 2.7 | .
C=CCN1N=C(c2ccc(NC(=O)c3ccccc3)cc2)CSC1=O | i | 6.9 | 4.5 | 0.3 | .
